# Screening results: PubChem BioAssay, National Center for Advancing Translational Sciences (NCATS)
# S-ASM inh – inhibitors of human secretory acid sphingomyelinase; placental ASM, HMU-PC fluorogenic substrate, 60 min; Potency, µM (top dose mostly 57.5 µM), for inactives: at the top dose activity change, negative = inhibition, usual class: inhibitors; hit rate 0.006% among 340,000; P17405; AID 504937; note: potency is the fitted concentration of half-maximal effect
#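 Human placenta-derived ASM preincubated with compound 10 min at room temperature, then reacted with 9 uM (final) fluorogenic HMU-PC substrate for 60 min at 37 C. Stop solution raises pH to 10; fluorescence read at Ex 386/Em 447 nm.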
# mIDH1 inhibitor – human IDH1 R132H inhibition | O75874 | IDH1-R132H enzyme, NADPH consumption, diaphorase/resazurin fluorescence | Potency, µM (doses to about 76.6 µM), for inactives: at the highest dose activity change, negative = inhibition, actives largely listed as inhibitors | hit rate 0.093% among 390,000 | AID 602179; note: potency is the fitted concentration of half-maximal effect; % is set by controls: 0 for no effect and ±100 for the full control effect; nearly all actives have a fitted effect of over 65% in size
# Target sequence (O75874 whole entry R132H, stated change not applied): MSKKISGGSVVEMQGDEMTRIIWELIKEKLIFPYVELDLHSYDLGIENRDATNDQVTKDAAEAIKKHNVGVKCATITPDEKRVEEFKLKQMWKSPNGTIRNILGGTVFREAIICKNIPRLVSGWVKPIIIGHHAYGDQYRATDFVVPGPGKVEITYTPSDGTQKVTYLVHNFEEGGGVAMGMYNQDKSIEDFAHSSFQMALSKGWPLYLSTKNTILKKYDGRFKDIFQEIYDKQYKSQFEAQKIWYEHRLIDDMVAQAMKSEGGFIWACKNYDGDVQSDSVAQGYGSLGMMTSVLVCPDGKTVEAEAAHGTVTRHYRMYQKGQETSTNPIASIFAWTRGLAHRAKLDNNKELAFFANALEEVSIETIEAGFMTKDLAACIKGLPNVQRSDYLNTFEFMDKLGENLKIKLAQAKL
#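 IDH1-R132H (0.5 ug/mL) preincubated 30 min with compound, then NADPH (0.016 mM) and alpha-KG (2 mM) added; 80 min at RT, pH 7.5. Remaining NADPH coupled via diaphorase/resazurin to fluorescence (540/590 nm); concentration-response curves normalized to no-enzyme control.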
# KCNH2 3.1 block – blocks the human KCNH2 3.1 channel isoform; U2OS KCNH2 3.1, thallium flux FluxOr; active compounds read low; activity change, % (tested at about 1.8 µM); hit rate 0.95% among 340,000; AID 720553;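 active = maximum activity change below -70%; inconclusive = maximum activity change from -70% to -50%; inactive = maximum activity change above -50%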;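 note: thallium influx rate constant from kinetic fluorescence after stimulation buffer; % is set by controls: 0 for no effect and ±100 for the full control effect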
#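 We transduce U2OS cells with the mutant 3.1 virus, culture them overnight, load FluxOr with Red40 quencher for 45 min, then add stimulation buffer and read kinetically for 2 min to derive a normalized rate constant.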
# hERG WT inh – blocks the wildtype human KCNH2 potassium channel; Q12809; U2OS, BacMam KCNH2, thallium flux FluxOr; active compounds read low; activity change, % at 1.84 µM; hit rate 0.37% among 340,000;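 active = maximum activity change below -70%; inconclusive = maximum activity change between -70% and -50%; inactive = maximum activity change above -50%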; note: % is set by controls: 0 for no effect and ±100 for the full control effect
#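 U2OS cells transduced with wild-type KCNH2 virus are loaded with FluxOr dye for 45 min, and thallium flux is measured in kinetic reads before and after stimulation buffer. Rate constants are normalized to DMSO controls.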
# Anesthetic bind – binds horse apoferritin like a general anesthetic | apoferritin/1-aminoanthracene competitive binding, fluorescence | P02791 | hit rate 0.074% among 350,000 | Potency, µM (series often up to 77.5 µM), for the others: top-dose activity change, negative = displacement, actives largely listed as inhibitors; note: potency is the fitted concentration of half-maximal effect; % is set by controls: 0 for no effect and ±100 for the full control effect; nearly all actives have a fitted effect of over 20% in size
# Target sequence (P02791 2-175 limits assumed): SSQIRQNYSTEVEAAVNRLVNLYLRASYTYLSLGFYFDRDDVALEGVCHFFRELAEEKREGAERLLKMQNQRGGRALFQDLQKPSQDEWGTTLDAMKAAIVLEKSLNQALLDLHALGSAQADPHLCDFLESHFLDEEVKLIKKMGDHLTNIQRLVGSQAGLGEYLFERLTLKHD
#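 Horse-spleen apoferritin (10 uM) in 50% saturated 1-aminoanthracene in PBS was incubated 10 min at room temperature with compound. Fluorescence (ex 380, em 535 nm) was normalized to free and bound 1-AMA, with concentration-response fitted by a four-parameter Hill equation.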
# * marks the source's active call; other numbers are inactive results; u = inconclusive; x = not tested or not shown; [ ] = dose if it differs, or a comment. Rows were chosen to be rich in hits. Some 1.2% of all compounds tested hit in one or more screens of this group. Unless noted, calls come from the whole dose curve; as a rule, active = well fitted inhibition curve with a large enough effect; inconclusive = small, poorly fitted or top-dose-only effect; inactive = no such curve, though single readings can be large or run the other way.
SMILES,S-ASM inh,mIDH1 inhibitor,KCNH2 3.1 block,hERG WT inh,Anesthetic bind
CN(C)C1=NC[C@H](Cc2ccccc2)N1CCCCc1ccccc1,0.7%,-8.6%,-92.0*,19.6,x
CCCCN(C(=O)c1ccc2c(c1)OCO2)C1CCS(=O)(=O)C1 (centres undefined),6.1%,11.5%,-76.5*,1.3,x
COc1ccccc1-n1c(/C=C/c2c(C)n(C)c3ccccc23)nc2ccccc2c1=O,x,12.1%,x,x,112.8%
COC(=O)CN1C(c2ccc(OC)cc2)=Nc2ccc(Cl)cc2C1c1ccccc1 (centres undefined),0.5%,-8.2%,-95.6*,9.3,0.8%
Cc1cccc(CSc2ncccc2C(=O)O)c1,7.4%,-4.6%,4.8,-87.0*,-0.7%
COc1ccc(C(=O)c2c(-c3ccc(OC)cc3)oc3ccccc23)cc1,9.1%,12.5%,-70.7*,-12.9,x
O=C(Nc1ccnn1C1CCN(CCCc2ccccc2)CC1)c1ccccc1,-0.4%,14.6%,-84.7*,u,-11.5%
CC(c1nccs1)N(C)C(=O)c1ccc(OC2CCN(CCc3ccccc3)CC2)cc1 (centres undefined),3.7%,3.9%,-1.6,42.0,-12.7%
Nc1nc(CN2CCCCCC2)nc(Nc2ccccc2)n1,2.1%,-5.8%,-32.1,3.2,-7.0%
O=C(/C=C/c1ccc(Cl)cc1)N1CCN(c2ccc(Cl)cc2[N+](=O)[O-])CC1,-22.4%,-0.7%,-96.2*,-133.3*,u
Cc1ccc(C(=O)NCC(c2ccco2)N2CCCCC2)s1 (centres undefined),10.1%,13.0%,-70.7*,15.1,x
N#C/C(=C\c1ccc(Cl)cc1)C(=O)NC1CC1,4.6%,20.3%,-0.1,1.0,x
CC(=O)c1ccc(N2CCN(CC(O)COC(c3ccccc3)c3ccccc3C)CC2)cc1 (centres undefined),-3.9%,10.5%,-94.2*,-25.3,-4.4%
CCCCN(C)CC(O)Cn1cc(/C=C/C(=O)c2cccs2)c2ccccc21 (centres undefined),133.2%,1.1%,-14.3,0.0,38.2%
COc1ccc(OC)c(C(=O)NC(CC(N)=O)c2ccc(NCC3CC3)c([N+](=O)[O-])c2)c1 (centres undefined),-1.7%,-1.3%,-121.3*,0.5,u
Clc1ccc(-c2csc(=Nc3cccnc3)n2CCCn2ccnc2)cc1Cl,1.7%,-0.9%,u,16.0,-12.7%
CCOC(=O)c1[nH]c2ccccc2c1NC(=O)c1ccccc1F,x,-1.2%,x,x,203.6%
COc1ccc(NC(=O)CN2CCCCC2)cc1,0.3%,4.0%,-27.5,-3.4,5.6%
COc1cccc(C2CC3(CC(C)(C)NC(=S)N3)Oc3cc(O)ccc32)c1 (centres undefined),-1.1%,1.2%,-5.6,3.2,-5.5%
CCCCCCCCCCCCOCCOCCOCCOCCOCCOCCOCCOCCOCCO,x,x,x,x,-13.7%
COc1ccc(COc2ccc3ccc(=O)oc3c2)cc1,6.7%,11.4%,-26.8,10.0,-18.4%
CCOC(=O)C1CCN(C(=O)c2ccc3c(=O)n4nc(Nc5ccccc5)sc4nc3c2)CC1,x,-22.5%,-79.5*,-2.8,-12.9%
C=CCOC(=O)/C(=C/c1cccc2ccccc12)NC(=O)c1ccccc1,-5.9%,4.5%,-25.4,-274.7*,u
CC[C@]12c3[nH]c4cc(CCC(=O)N(C)C)ccc4c3CCN1C(=O)[C@@H](CC(=O)NCCN1CCOCC1)C[C@@H]2C(=O)N1CCN(C(=O)c2ccco2)CC1,-0.8%,-4.8%,2.0,-5.9,x
Cc1ccc(C)c(CSc2nnc3[nH]c(=O)cc(-c4ccccc4)n23)c1,x,-0.4%,x,x,-14.2%
SMILES,S-ASM inh,mIDH1 inhibitor,KCNH2 3.1 block,hERG WT inh,Anesthetic bind
C=C(C)C(=O)OC1(C(F)(F)F)Oc2cc(C)ccc2NC1=O (centres undefined),-1.7%,4.0%,-6.2,8.1,17.8µM*
NNC(=O)c1cccn(Cc2ccc(Cl)cc2Cl)c1=O,-0.6%,-9.9%,-6.3,-87.7*,1.7%
CCCCN(CC)c1nc(C)nc2c1c(C)c(C)n2-c1c(C)cc(C)cc1C,x,x,x,x,95.0%
CCOC(=O)c1cc(C#N)c(N2CCN(c3ccccn3)CC2)nc1-c1ccccc1,-0.7%,-4.2%,-94.0*,4.1,-2.0%
O=C1CCC[C@@H](C(C(=O)OCc2ccccc2)C(=O)OCc2ccccc2)C1,x,x,x,x,-11.4%[15.3 µM]
O=[N+]([O-])c1ccc(CN2CCN(c3ccc([N+](=O)[O-])cc3)CC2)cc1,-9.1%,4.4%,-4.5,-73.3*,-17.4%
CCc1noc(-c2ccc(N3CCCCC3)c([N+](=O)[O-])c2)n1,x,18.4%,x,x,-12.7%
Cc1ccc(CNC(=O)CSc2nc3ccccc3[nH]2)cc1,1.2%,6.8%,2.5,-7.8,-15.9%
O=c1[nH]ncc(N2CCCCC2)c1Cl,2.2%,6.3%,-1.5,-1.2,-4.7%
CCn1ncc(C(=O)Nc2ccccc2C)c1C,8.4%,-0.1%,-94.5*,19.4,1.9%
Cc1cn2c(=O)cc(COC(=O)c3cccc(NC(=O)COc4ccccc4Cl)c3)nc2s1,x,1.8%,x,x,-0.9%
COc1ccc(NC(=O)c2c([N+](=O)[O-])c(C(C)(C)C)nn2C)cc1,-3.2%,-8.8%,-81.3*,-12.2,4.6%
CCc1ccc(OCC(=O)Nc2cc(-c3ccc(C)cc3)no2)cc1,x,-7.5%,x,x,-9.0%
Cc1ccc(Sc2ccc(CO)cc2[N+](=O)[O-])cc1,3.3%,3.8%,7.0,1.8,u
COc1ccccc1NC(=O)CN1CCN(CC(=O)Nc2ccc(OCc3ccccc3)cc2)CC1,-9.0%,4.0%,-78.7*,-24.8,u
CCCC[C@@H]1CCCO[C@@](C(=O)NCc2ccc(S(C)(=O)=O)cc2)(C(F)(F)F)C1,x,x,x,x,-14.1%
CCOC(=O)c1c(CN2CCN(c3ccccc3)CC2)oc2ccc(O)cc12,-6.4%,-0.6%,-16.4,4.4,-0.6%
C/C=C/c1ccc(OCC(O)CN2CCCCC2CC)c(OC)c1 (centres undefined),1.8%,19.7%,-24.2,21.7,-4.7%
Cc1ccc(S(=O)(=O)CNC(=S)c2cccc(C)c2)cc1,-4.4%,4.4%,2.0,-27.2,28.2µM*
O=C(O)CCCCCCCCCCP(=O)(c1ccccc1)c1ccccc1,2.8%,-1.0%,-1.2,3.3,-11.1%
CC(=O)Nc1ccc(N(C(=O)CNC(=O)c2ccco2)C(C(=O)NCc2ccco2)c2ccccc2F)cc1 (centres undefined),-0.5%,-1.0%,-111.0*,1.6,-6.0%
CCCCc1ccc(NC(=O)C(=O)NCCN2CCN(Cc3ccc([N+](=O)[O-])cc3)CC2)cc1,14.0%,-12.3%,-169.1*,-245.1*,-10.8%
